Source: PubChem BioAssay AID1159606 (Sanford-Burnham Center for Chemical Genomics, 2016)
Where “and” joins values, the source holds several entries; their conditions need not be identical. Equal entries are not always repeated. Out of some 360,000 compounds screened, about 7,300 (2%) were called active. Cut-off read from the data, not from the text of the source: active = inhibition above about 50%; inactive = the rest. This excerpt belongs to a sample that is enriched for actives.

Assay: inhibitors of TWEAK-Fn14 signaling, primary screen, luciferase reporter cells, uHTS (AID 1159606)
Conditions: TWEAK-stimulated Fn14 reporter cells, luciferase luminescence, 8 h; at 10 µM; active compounds read high

Compound	inhibition
O=C(CNC(=O)OCc1ccccc1)Oc1cc2oc(=O)cc(-c3ccccc3)c2cc1Cl	66.8% (active)
COc1ccc(Oc2cn[nH]c2-c2ccc(OC)cc2O)cc1	-3.87% (inactive)
CC(=O)c1cccc(NC(=S)N2CCN(S(C)(=O)=O)CC2)c1	-22.1% (inactive)
OC[C@@H]1CN(Cc2ccc(-c3ccccc3)cc2)C[C@H](n2cnc3c(NC4CCCC4)ncnc32)O1	69.7% (active)
COC(=O)c1ccc2nc(-c3ccccc3)c(Cc3ccc(OC)cc3C)n2c1	-3.6% (inactive)
CC(C)C[C@H]1CNC(=O)C(=O)N1C[C@H]1CCCN1C[C@H](Cc1ccc(O)cc1)N1C[C@H](CC(C)C)N(CC2CCCCCC2)C(=O)C1=O	1.64% (inactive)
C[C@H](CO)N1C[C@H](C)[C@H](CN(C)C(=O)c2ccncc2)OCc2ccccc2-c2c(n(C)c3ccccc23)C1=O	2.05% (inactive)
COc1ccc([C@H]2CC(=O)C[C@@H](CCn3cc(CC4CCCC4)nn3)O2)cc1	7.34% (inactive)
Cc1ccc(-c2noc(CSc3nnc(-c4ccncc4)n3-c3ccc(F)cc3)n2)cc1	1% (inactive)
O=C(Nc1ccc2c(c1)OCCO2)C1c2ccccc2OCC(=O)N1Cc1ccccn1 (stereo not given)	-0.53% (inactive)
COCCNC(=O)c1cc2c(Br)ccc(Br)c2nc1N	2.81% (inactive)
Cn1nnnc1SCC(=O)Nc1ccccc1C(=O)NC1CC1	-4.44% (inactive)
O=C(Nc1ccc(Cl)cc1)Nc1ccc(C(=O)N2CCOCC2)cc1	79% (active)
O=S1(=O)C[C@@H](N2CCN(CCO)CC2)[C@H](COCc2ccccc2)N1	7.64% (inactive)
Nc1nc(-c2sc3nc4c(cc3c2N)CCCC4)nc(N2CCOCC2)n1	-10.3% (inactive)
O=[N+]([O-])c1ccc(S(=O)(=O)Nc2cccc(-c3ccc(N4CCCC4)nn3)c2)cc1	-10.7% (inactive)
CCOC(=O)c1c(-c2ccccc2)csc1NC(=S)NC(=O)c1ccccc1	57.9% (active)
Brc1ccc2ncnc(NCc3cccnc3)c2c1	62.2% (active)
CC(=O)c1ccc(S(=O)(=O)N2CCN(C(=O)/C=C/c3ccc4ccccc4n3)CC2)cc1	6.75% (inactive)
C#Cc1ccc([C@@H]2C=C(C(=O)O)O[C@H](OCCCCO)C2)cc1	-4.22% (inactive)

Compound	inhibition
CC1(C)C2CC[C@]3(C)C(CC=C4[C@@H]5C[C@@](C)(CO)CC[C@]5(C(=O)O)CC[C@]43C)[C@@]2(C)CC[C@@H]1O (stereo not given in full)	-12.1% (inactive)
O=C1OC(Oc2ccc(Br)cc2)(c2ccccc2)c2ccccc21 (stereo not given)	7.48% (inactive)
CS(=O)(=O)Nc1cccc(-c2cn3ccccc3n2)c1	-6.02% (inactive)
NC(=O)COC(=O)c1sc2cc(F)ccc2c1Cl	-16.4% (inactive)
CN(C)CCn1c2c(c(SCC(=O)Nc3ccccc3C(F)(F)F)nc1=O)CCCC2	-2.47% (inactive)
Cc1cccc(CN2CCN(C3CN(Cc4cn(Cc5ccccc5F)nn4)S(=O)(=O)C3)CC2)c1 (stereo not given)	-19.2% (inactive)
O=C(Nc1ccccc1Cl)/C(Cl)=C(\Cl)S(=O)c1ccccc1 (stereo not given)	105% (active)
Oc1ccc2nc(Cc3ccccc3)[nH]c2c1	-12.2% (inactive)
CC1(C)SC2C(NC(=O)COc3ccccc3)C(=O)N2C1C(=O)O (stereo not given)	1.61% (inactive) and -29.2% (inactive)
C=CCn1c(C)cc(C2=NNC(=NCC)SC2)c1C	107% (active)
Cc1cc(Cl)ccc1-c1nc(NCCN(C)C)nc2ccsc12	-11.1% (inactive)
CCOC(=O)C1=CC[C@@H](c2ccccc2)N(S(=O)(=O)c2ccc(C)cc2)[C@H]1c1cccc(OC)c1	3.81% (inactive)
CCCCc1c(-c2ccc(Cl)cc2)ncn1CCc1ccccc1OC	26.6% (inactive)
COC(=O)c1ccccc1Oc1c(F)c(F)nc(N2CCOCC2)c1F	-14.1% (inactive)
CCOC(=O)C1=C(CSc2nccn2C)NC(=O)NC1c1ccc(OC)cc1 (stereo not given)	-0.26% (inactive)
CCCc1nn(C)c2c(=O)[nH]c(-c3cc(S(N)(=O)=O)ccc3OCC)nc12	-1.76% (inactive)
C=CCn1nc(C(=O)OCC)cc1-c1sc(NC(=O)c2ccccc2)nc1C	32.2% (inactive)
CCOC12CC(C)(C)CC(C)(CC3=C1C(=O)CC(C)(C)C3)C2 (stereo not given)	76.6% (active)
CC(=O)N1CCC(C(=O)Nc2nc(-c3ccccc3)ns2)CC1	14.9% (inactive)
CC(C)C(=O)N1CCC2(CC1)Oc1ccc(F)cc1C(=O)C21CC(c2ccccc2)=NO1 (stereo not given)	-32.9% (inactive)

Compound	inhibition
O=C(Nc1cccc(S(=O)(=O)N2CCCC2)c1)c1cncc(Br)c1	13.2% (inactive)
O=C(Nc1ccc(CSc2ccccc2)cc1)c1ccc(CN2CCOCC2)cc1	62.3% (active)
Cc1cccc(-n2c(=O)c3c(C)c(C)sc3n(CC(N)=O)c2=O)c1	21.1% (inactive)
C[C@H](CO)N1C[C@H](C)[C@H](CN(C)C(=O)Nc2ccc(C(F)(F)F)cc2)Oc2c(NC(=O)c3ccncc3)cccc2C1=O	7.86% (inactive)
CC(=O)c1ccc(NC(=S)N(Cc2ccccc2)C(C)C2CC2)cc1 (stereo not given)	11.1% (inactive)
COc1ccc(CCNC(=O)c2ccccc2-c2ccccc2C(=O)O)cc1OC	4.96% (inactive)
O=C(NCc1ccccc1)C1c2ccccc2OCC(=O)N1CCCN1CCOCC1 (stereo not given)	-1.12% (inactive)
CC(C)C[C@@H](COCc1ccc(Cl)cc1)N1CCN(C(=O)c2ccc(Cl)cc2Cl)CCC1=O	-5.63% (inactive)
COc1ccc(-c2cc3nc(NCCOc4ccccc4)ccn3n2)cc1	5.16% (inactive)
Cc1cccc(C)c1NC(=O)CNC(=O)c1ccc(N2CCOCC2)c([N+](=O)[O-])c1	8.19% (inactive)
CCC1CCCCN1C(=O)Nc1cccc(NC(=O)N2CCCCC2CC)c1 (stereo not given)	-4.07% (inactive)
Cc1ccc2nc(-c3ccc(NC(=O)c4cccnc4)cc3)oc2c1	71.4% (active)
O=C(Cc1ccc(S(=O)(=O)N2CCOCC2)s1)Nc1ccc(Br)c(C(F)(F)F)c1	17.8% (inactive)
CCN1CCN(CCNC(=O)c2ccc3c(c2)NC(=O)/C(=C\c2cccc(Cl)c2)S3)CC1	-66.6% (inactive)
O=C(OCC(=O)N1CCN(C(=O)c2ccco2)CC1)c1c(Cl)cccc1Cl	3.09% (inactive)
COc1cc(SC)ccc1C(=O)NNC(=O)C1COc2ccccc2O1 (stereo not given)	-29.7% (inactive)
CSc1ncnc2c1ncn2CCCNCC1CCCCC1	-1.18% (inactive)
Cc1cn(C2C=CC(CO)O2)c(=O)[nH]c1=O (stereo not given)	-1% (inactive)
O=S1(=O)CCC(NC(=S)SCc2ccccc2Br)C1 (stereo not given)	54.2% (active)
COCCCNC(=O)CCc1nc2cccnc2n1Cc1ccc(OC)cc1	16.3% (inactive)
